PubChem BioAssay (NCATS)
Results filed as inconclusive are left out. Calls of active or inactive are those of the source.

Test: qHTS for identification of novel therapeutic agents for treatment of microphthalmiaassociated transcription factor (MiT) renal cell carcinoma (RCC) (AID 1963991)
Conditions: CellTiter-Glo, 48 h; for Potency: active = Z-AUC below -0.8 in all three lines; for z-score: stronger effect = lower value
From the text: PI: Marston Linehan Ph.D.
Urologic Oncology Branch, Center for Cancer Research (CCR)
National Cancer Institute (NCI), National Institute of Health (NIH), Bethesda, Maryland
MiT-Renal Cell Carcinoma (RCC) is characterized by genomic translocations involving microphthalmia-associated transcription factor (MiT) family members TFE3, TFEB, or MITF. MiT-RCC represents a specific subtype of sporadic RCC that is predominantly seen in young patients and can present with heterogeneous histological features making diagnosis challenging. Moreover, the disease biology of this aggressive cancer is poorly understood and there is no accepted standard of care therapy for patients with advanced disease. Tumor-derived cell lines have been established from human TFE3-RCC providing useful models for preclinical studies. TFE3-RCC tumor derived cell lines and their tissues of origin were characterized by IHC and gene expression analyses. An unbiased high-throughput drug screen was performed to identify novel therapeutic agents for treatment of MiT-RCC. Potential therapeutic candidates were validated in in vitro and in vivo preclinical studies. Mechanistic assays were conducted to confirm the on-target effects of drugs. The results of a high-throughput small molecule drug screen utilizing three TFE3-RCC tumor-derived cell lines identified five classes of agents with potential pharmacological efficacy, including inhibitors of phosphoinositide-3-kinase (PI3K) and mechanistic target of rapamycin (mTOR), and several additional agents, including the transcription inhibitor Mithramycin A. Upregulation of the cell surface marker GPNMB, a specific MiT transcriptional target, was confirmed in TFE3-RCC and evaluated as a therapeutic target using the GPNMB-targeted antibody-drug conjugate CDX-011. […] The results of the high-throughput drug screen and validation studies in TFE3-RCC tumor-derived cell lines have provided in vitro and in vivo preclinical data supporting the efficacy of the PI3K/mTOR inhibitor.
SEQUENCE No. (e.g., 1, 2, 3, etc.); […] (e.g., Cells, Incubation, Reagent, etc.); VALUE; DESCRIPTION.
1; Cells; 3 uL; white, solid-bottom Grenier assay plate.
2; Compounds; 23 nL; Kalypsis pin-tool (Wako USA).
3; Incubation; 48 hr; 37 C, 5% CO2, 95% humidity.
4; Reagent; 3 uL; CellTiter-Glo reagent (Promega).
5; Incubation; 15 min; room temperature.
6; Detection; Luminescence; ViewLux plate reader (PerkinElmer).
NOTES (numbers refer to Sequence numbers above)
1. Quantitative high-throughput screening (qHTS) of 1912 pharmacologically defined small molecule compounds was conducted on three TFE3-fusion cell lines bearing three different fusion partners (UOK109, UOK124, UOK145). Briefly, 500 cells in complete growth media were plated into white, solid-bottom, 1536-well tissue culture treated plates (Grenier Cat. 789173-F) using a Multidrop Combi cassette dispenser.
2. Twenty-three nanoliter of 1912 pharmacologically defined small molecule compounds of the NCATS Mechanism Interrogation PlatE (MIPE) version 4.0 were added to each assay plate using a Pintool Dispenser (Wako) equipped with 1536 pin head.
3. Plates were covered with stainless steel gasketed lids and incubated for 48 hours at standard cell culture conditions.
4. Viability was assessed by adding 3uL of CellTiter-Glo detection reagent (Promega).
5. Plates were covered with gasket lids and incubated for 15 minutes at room temperature.
6. Luminescence was measured on a ViewLux plate reader (PerkinElmer). Post-screen data processing used DMSO controls as 100% viability and empty wells as 0% viability and dose response curve fitting was done for all 11 concentrations for each compound.

[1] = TFE3-RCC UOK109 viability, measured here: UOK109 Z-AUC
[2] = TFE3-RCC viability, measured here: UOK124 Z-AUC
[3] = TFE3-RCC viability, measured here: UOK145 Z-AUC
Potency is the fitted concentration of half-maximal effect.

Row | SMILES | Potency (TFE3-RCC UOK109 viability) | z-score [1] | z-score [2] | z-score [3]
1 | CC(C)c1cc(-c2n[nH]c(=O)n2-c2ccc3c(ccn3C)c2)c(O)cc1O | 0.0743 µM (active) | -1.34 | -0.923 | -1.27
2 | C=CC(=O)Nc1cccc(Oc2nc(Nc3ccc(N4CCN(C)CC4)cc3)ncc2Cl)c1 | 0.833 µM (active) | -2.72 | -0.851 | -2.36
3 | NC(=O)Nc1cc(-c2cccc(F)c2)sc1C(=O)N[C@H]1CCCNC1 | 0.935 µM (active) | -1.42 | -1.69 | -1.85
4 | CC(NCc1ccc2c(c1)nc(NC(=O)c1ccc(-c3cn[nH]c3)s1)n2CC(C)(C)O)C(C)(C)C (configuration not stated) | 0.935 µM (active) | -1.95 | -2.39 | -1.22
5 | O=C(Nc1ncc(-c2cc(C(F)F)nn2-c2c(Cl)cccc2Cl)s1)C1CC1 | 0.935 µM (active) | -1.06 | -1.43 | -1.27
6 | Nc1ncnc2c1c(-c1cnc3[nH]ccc3c1)nn2C1CCCC1 | 0.264 µM (active) | -2.06 | -1.51 | -1.32
7 | CCCn1c(=O)c2[nH]c(-c3cnn(Cc4cccc(C(F)(F)F)c4)c3)nc2n(CC)c1=O |  | 0.85 | 0.351 | 0.744
8 | CC(C)(C)c1cc(C(C)(C)C)c(NC(=O)c2c[nH]c3ccccc3c2=O)cc1O |  | 0.938 | 0.941 | 0.665
9 | COC(=O)C1=C(C)NC(C)=C(C(=O)OCCN2CCN(C(c3ccccc3)c3ccccc3)CC2)C1c1cccc([N+](=O)[O-])c1 (configuration not stated) |  | 0.729 | 0.516 | -0.011
10 | CC1COC2(CCN(c3nc(=O)c4cc(C(F)(F)F)cc([N+](=O)[O-])c4s3)CC2)O1 (configuration not stated) |  | 1.51 | 0.131 | 0.808
11 | Cn1c2cc(S(C)=O)sc2c2cnn(Cc3cccc(N)c3)c(=O)c21 (configuration not stated) |  | 0.336 | 0.595 | 0.401
12 | O=C(O)Cn1nnc(-c2cc(N3CCC(Oc4cc(F)ccc4Br)CC3)no2)n1 |  | 0.654 | 0.371 | 1.36
